Laboratory results from PubChem BioAssay AID598 (SRMLSC, 2007).
About 5,100 (6%) of roughly 85,000 compounds were called active. The sample holds actives, similar compounds and a random draw of the others, so the mix is not that of the screen.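 How the source made its calls: active means viability at or below 40%; inactive means viability above 40%.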

assay: proliferation blockers of H69AR lung cancer cells, primary screen, cell-based, human, 86K library (AID 598); conditions: H69AR lung tumor viability, ATP luminescence, 72 h; at 10 µM; stronger effect = lower value;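 further: multidrug resistant small cell line overexpressing MRP-1 efflux transporter; 100% = mean luminescence of untreated control wells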

Row | SMILES | viability
1 | CC1CC(C)CN(CC(=O)N2c3ccccc3CCc3ccccc32)C1 (stereo not drawn) | 82.7% (inactive)
2 | C=CCn1c(CSc2nc3ccccc3s2)nnc1SCC(=O)NCc1ccco1 | 54.6% (inactive)
3 | CCOC(=O)CN(Cc1ccc(OC)c(OC)c1)S(=O)(=O)c1ccc(OC)cc1 | 87.8% (inactive)
4 | N#CCSc1nc2ccccc2c(=O)n1-c1ccccc1 | 77% (inactive)
5 | CC(=O)c1sc(NC(=O)c2ccc(C)cc2)nc1C | 80% (inactive)
6 | O=C(c1cc2c(s1)CCC2)N1CCN(c2ccccc2)CC1 | 39.4% (active)
7 | CN(Cc1ccccc1)C(=O)CCNC(=O)Cn1cnc2ccccc2c1=O | 93.7% (inactive)
8 | O=C(N/N=C\c1cccc(Br)c1)c1ccccc1-n1cccc1 | 93.7% (inactive)
9 | CCc1ccc(C2C(C#N)=C(N)Oc3n[nH]c(CC(=O)OC)c32)cc1 (stereo not drawn) | 92.7% (inactive)
10 | O=C(CN1C(=O)CC(c2ccccc2)=Nc2ccccc21)NC1CCCCC1 | 77.6% (inactive)
11 | Cc1ccc(C(=O)NCC2CCCO2)o1 (stereo not drawn) | 93.7% (inactive)
12 | O=C(NCC1CCC(C(=O)O)CC1)OCc1ccccc1 (stereo not drawn) | 98.5% (inactive)
13 | CCCc1nc2scc(-c3ccc(C)cc3)c2c(=O)n1N | 46.1% (inactive)
14 | Cc1nc(-c2ccc(NC(=O)c3cccs3)cc2)cs1 | 70.7% (inactive)
15 | COc1ccc(NC(=O)c2ccc(OC)cc2)cc1 | 105% (inactive)
16 | Cc1nn(CC(=O)Nc2ccc3c(c2)nc(CN2CCCCC2)n3C)c(=O)c2ccccc12 | 104% (inactive)
17 | COC(=O)C1=C(Nc2ccc(OC)cc2)C=C(C)C(C(=O)OC)C1c1ccc(C)cc1 (stereo not drawn) | 55.6% (inactive)
18 | COc1ccc(NC(=O)/C(Cl)=C(/Cl)S(=O)Cc2ccc(C)cc2)cn1 (stereo not drawn) | 0.7% (active)
19 | CCN(CC(=O)NCc1cccs1)c1nnnn1-c1ccccc1 | 14% (active)
20 | O=C1Nc2c(Br)cc(Br)cc2C1(O)N1CCOCC1 (stereo not drawn) | 31.2% (active)
21 | COc1ccc(CN(C(=O)CSc2nnc(-c3ccc(OC)c(OC)c3)o2)c2ccc(F)cc2)cc1 | 65.2% (inactive)
22 | c1ccc(-n2ncc3c2ncn2c(CSc4nc5ccccc5s4)nnc32)cc1 | 5.83% (active)
23 | CC1CCCN(C(C(=O)Nc2ccc(C(C)C)cc2)c2ccc3c(c2)OCO3)C1 (stereo not drawn) | 59.6% (inactive)

Row | SMILES | viability
24 | CCCCOC(=O)Cn1c(=O)n(CC(=O)OCCCC)c2cc(C)ccc21 | 99.5% (inactive)
25 | CCOc1ccccc1C(=O)NCc1ccco1 | 74.1% (inactive)
26 | COCC(=O)Nc1ccc(Br)cc1 | 101% (inactive)
27 | O=C(COC(=O)c1ccc(S(=O)(=O)N2CCc3ccccc3C2)cc1)NC(=O)NCc1ccco1 | 18.3% (active)
28 | CCN(CC)CCNC(=O)CCCCCn1c(=O)[nH]c2cc(C(=O)OC)ccc2c1=O | 102% (inactive)
29 | CCc1c(O)cc2n(c1=O)-c1ccccc1C2(C)C | 91.5% (inactive)
30 | O=C(CCCn1c(SCC(=O)c2ccc(F)cc2)nc2ccccc2c1=O)NCc1ccco1 | 58.2% (inactive)
31 | OC(CN=c1sc2ccccc2n1CC(O)COc1ccccc1)COc1ccccc1 (stereo not drawn) | 23.3% (active)
32 | CC1Cc2ccccc2N1C(=O)CSc1nnc(-c2ccc(S(=O)(=O)N3CCCCC3)cc2)o1 (stereo not drawn) | 29.4% (active)
33 | CC1=C/C(=N\OS(=O)(=O)c2ccccc2)C=CC1=O | 0.69% (active)
34 | CCn1c(C)nc2c1C(=O)c1ccccc1C2=O | 69.1% (inactive)
35 | COc1ccc(C2=NOC3(CC(=O)N(c4ccc(C)cc4)C3=O)C2)cc1 (stereo not drawn) | 98.4% (inactive)
36 | COc1ccc(C2CC(c3ccccc3)Nc3ncnn32)cc1 (stereo not drawn) | 90.5% (inactive)
37 | Cc1ccc(O/C=C2\OC(=O)c3ccccc32)cc1 | 89.6% (inactive)
38 | Cc1ccc(SCC(=O)c2cc(C)c(OC(=S)N(C)C)c(C)c2)cc1 | 64.6% (inactive)
39 | CC(=O)NC1=NN(C(C)=O)C(C)(c2ccc(Cl)s2)S1 (stereo not drawn) | 17.3% (active)
40 | COc1ccc(C2C(C(C)=O)=C(O)C(=O)N2Cc2cccnc2)cc1 (stereo not drawn) | 99.2% (inactive)
41 | Cc1cc(C)cc(N(CC(=O)NCC2CCCO2)S(=O)(=O)c2c(C)noc2C)c1 (stereo not drawn) | 92.5% (inactive)
42 | CCOC(=O)c1ccc(N2C(=O)CC(N(C)Cc3ccccc3)C2=O)cc1 (stereo not drawn) | 93.7% (inactive)
43 | CCN(CC)S(=O)(=O)c1ccc2c3c(cccc13)C(=O)S2 | 69% (inactive)
44 | Cn1c2c(c(=O)n(C)c1=O)C(c1cccc([N+](=O)[O-])c1)Nc1ccccc1O2 (stereo not drawn) | 88.5% (inactive)
45 | Cc1nnc(SCC(=O)NCc2ccccc2)s1 | 96.4% (inactive)
46 | COc1ccc(C2CC(=O)Nc3cc(C)c(C)cc32)c(OC)c1OC (stereo not drawn) | 78.6% (inactive)

Row | SMILES | viability
47 | Cc1cccc(-n2ncc3c(N4CCc5ccccc54)ncnc32)c1 | 33.3% (active)
48 | COC(=O)C1C(=O)NCC1c1ccc(C)cc1 (stereo not drawn) | 82.2% (inactive)
49 | O=C(NCCC1=CCCCC1)C1CCN(Cc2cnn(-c3ccccc3)c2-n2cccc2)CC1 | 26% (active)
50 | CO/N=C(/CS(=O)(=O)c1ccc(Br)cc1)c1ccc(OC)cc1 | 31.4% (active)
51 | CC(NC(=O)CSc1nc2c(cc1C#N)CN(C)CC2)c1ccccc1 (stereo not drawn) | 15.6% (active)
52 | Fc1ccc(-n2c(Cc3ccccc3)nnc2SCc2nc(-c3ccc(Cl)cc3)no2)cc1 | 90.9% (inactive)
53 | O=C(NCC(=O)N(Cc1cccs1)C(C(=O)NC1CCCCC1)c1ccco1)c1cccs1 (stereo not drawn) | 82.2% (inactive)
54 | COc1cc(S(=O)(=O)N(Cc2cccs2)C2CC2)ccc1-n1cnnn1 | 68% (inactive)
55 | O=C(NCc1ccccc1)C1CCCN(S(=O)(=O)c2cccs2)C1 (stereo not drawn) | 95.6% (inactive)
56 | CCC(C)NC(=O)CSC1=Nc2ccccc2C2=NC(CCC(=O)NCc3ccco3)C(=O)N12 (stereo not drawn) | 90.7% (inactive)
57 | COC(=O)CSC1=C(C#N)C(c2ccccc2OC)C(C(=O)OC)C(=O)N1 (stereo not drawn) | 94.8% (inactive)
58 | CCOc1ccc2[nH]c(=O)c(CN(Cc3nnnn3CCc3ccccc3)CC3CCCO3)cc2c1 (stereo not drawn) | 85.5% (inactive)
59 | OC(COc1ccc2c(c1)CCC2)CN1CCN(c2cccc(Cl)c2)CC1 (stereo not drawn) | 75% (inactive)
60 | Cc1ccc(C(C(=O)NC2CCCCC2)N(C(=O)c2csnn2)C2CC2)o1 (stereo not drawn) | 95.7% (inactive)
61 | O=C(NCc1cccnc1)Nc1ccccc1F | 98.8% (inactive)
62 | O=C(Nc1nnc(C2CC2)s1)c1ccccn1 | 81% (inactive)
63 | COc1ccc(CSc2nc(N3CCOCC3)c3c(c2C#N)CC(C)(C)OC3)cc1 | 92.7% (inactive)
64 | CCSc1nc(-c2ccc(OC)cc2)cc(-c2ccc(OC)cc2)c1C#N | 88% (inactive)
65 | Cn1c(-c2sc3cc(C(F)(F)F)cnc3c2-c2ccccc2)n[nH]c1=S | 92.5% (inactive)
66 | CN(Cc1ccccc1)C(=O)COc1ccccc1 | 97.9% (inactive)
67 | COc1cc(OC)cc(-c2cc3nc(C4CCN(C(=O)OC(C)(C)C)CC4)cc(=O)n3[nH]2)c1 | 106% (inactive)
68 | CN1CCN(C(=O)Cn2c(C(F)(F)F)nc3ccccc32)CC1 | 96.4% (inactive)
